Source: PubChem BioAssay
A selection: hits, their analogues and other compounds. The true share with any hit is near 1.1%.
gsp antagonist – antagonizes gsp, the McCune-Albright syndrome mutation; gsp-mutant cells, cAMP HTRF, 30 min; Potency, µM (doses to about 76.9 µM), most hits filed as inhibitors; 340,000 tested, 0.4% active; AID 624288; calls by dose curve; cell line not stated here;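 also: intracellular cAMP measured with PDE inhibitor Ro 20-1724 present during compound exposure; nearly all actives have a fitted effect of over 65% in size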
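G418-selected cells were plated in DMEM/10% FBS for 16-24 h at 37C, then treated with compounds plus the PDE inhibitor […] (300 uM solution added) for 30 min at 37C. Intracellular cAMP was measured by HTRF after 30 min lysis at room temperature.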
RXFP1 antag – antagonists of human relaxin receptor RXFP1; HEK293-RXFP1, relaxin-stimulated cAMP HTRF, 30 min; active compounds read low; activity change, negative = inhibition, % at 57.5 µM; Q9HBX9; 350,000 tested, 0.59% active;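 active = activity change of -60% or lower, but not beyond a set lower limit; inconclusive = change between -60% and -40%, or beyond the set limit; inactive = change above -40%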
Target sequence (Q9HBX9 whole entry, looked up): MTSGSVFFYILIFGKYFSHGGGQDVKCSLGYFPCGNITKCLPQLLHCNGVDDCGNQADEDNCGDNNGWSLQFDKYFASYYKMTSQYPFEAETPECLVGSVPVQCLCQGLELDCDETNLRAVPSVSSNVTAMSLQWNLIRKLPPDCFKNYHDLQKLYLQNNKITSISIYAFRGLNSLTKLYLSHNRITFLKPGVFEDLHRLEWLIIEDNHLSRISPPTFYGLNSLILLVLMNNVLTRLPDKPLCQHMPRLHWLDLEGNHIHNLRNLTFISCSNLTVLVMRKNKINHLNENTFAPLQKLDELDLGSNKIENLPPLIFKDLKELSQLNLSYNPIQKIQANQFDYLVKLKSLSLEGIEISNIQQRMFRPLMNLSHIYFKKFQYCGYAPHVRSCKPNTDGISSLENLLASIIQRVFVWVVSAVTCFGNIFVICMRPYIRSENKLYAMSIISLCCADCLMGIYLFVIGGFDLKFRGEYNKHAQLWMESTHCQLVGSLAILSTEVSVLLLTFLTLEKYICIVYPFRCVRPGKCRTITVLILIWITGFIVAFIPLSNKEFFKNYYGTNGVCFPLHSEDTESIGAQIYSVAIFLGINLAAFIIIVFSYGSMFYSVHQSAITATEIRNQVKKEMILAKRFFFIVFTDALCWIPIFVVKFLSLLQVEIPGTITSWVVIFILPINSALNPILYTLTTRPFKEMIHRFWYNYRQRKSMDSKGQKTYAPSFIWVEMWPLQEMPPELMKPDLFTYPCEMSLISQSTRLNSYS
gsp ag – activates gsp, the McCune-Albright syndrome mutation; AID 624287; Potency, µM (titrated, usually from 76.9 µM), actives largely listed as activators; 340,000 tested, 0.13% active; gsp mutant cells, cAMP HTRF, 30 min; active = well fitted activation curve with a large enough effect; inconclusive = small, poorly fitted or top-dose-only effect, or another doubt; inactive = no such curve, though single readings can be large or run the other way; cell line not stated here;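 also: phosphodiesterase inhibitor Ro 20-1724 added with compounds to block cAMP breakdown; nearly all actives have a fitted effect of over 60% in size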
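Cells in DMEM/10% FBS with G418 were pretreated with compounds in DMSO plus […] (300 uM stock) for 30 min at 37C. cAMP was measured by HTRF (cAMP-d2 plus anti-cAMP antibody-K) after 30 min at room temperature.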
RXFP1 agonist – activates the human relaxin receptor RXFP1. Q9HBX9. HEK293T-RXFP1 cAMP TR-FRET, 30 min; response scale: percent of porcine relaxin response, buffer zero. Potency, µM (highest dose often 57.5 µM), hits mostly activators. 370,000 tested, 0.3% active; active = well fitted activation curve with a large enough effect; inconclusive = small, poorly fitted or top-dose-only effect; also: nearly all actives have a fitted effect of over 60% in size
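cAMP rise read by TR-FRET after 30 min, 37C compound exposure (up to 58 uM) in RXFP1-transfected HEK293 cells with Ro 20174 present. EC50 from Hill-equation fits, with 29 nM porcine relaxin as 100% and buffer as basal.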
TRPV1 agonist – human TRPV1 agonism; TRPV1-expressing cells, Fluo-8 calcium influx, agonist mode; activation, % at 8.33 µM; 320,000 tested, 0.19% active; Q8NER1; in the data active = activation above about 80%; inconclusive = between about 30% and that limit
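Cells expressing TRPV1 were dye-loaded with Fluo-8 and read kinetically: 10 s baseline, 3 min after compound (agonist portion), then 2 min after EC20 capsaicin (allosteric enhancer portion). Calcium-bound dye fluorescence at 480/520 nm.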
TRPV1 potentiator – enhances activation of the human vanilloid receptor TRPV1; AID 540277; Q8NER1; TRPV1-expressing cells, Fluo-8 calcium influx, capsaicin EC20 potentiation; potentiation, % at 8.33 µM; 320,000 tested, 0.02% active; in the data active = potentiation above about 80%; inconclusive = between about 30% and that limit
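Fluo-8 calcium influx in TRPV1-expressing cells, kinetic read (ex 480/em 520 nm). Compound added and read 3 min for agonist activity, followed by capsaicin at EC20 final and 2 min further read for enhancement.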
A number is an active result; . = inactive; ? = inconclusive; / = not tested or not shown; [ ] = another dose, or the depositor's remark.

SMILES	gsp antagonist	RXFP1 antag	gsp ag	RXFP1 agonist	TRPV1 agonist	TRPV1 potentiator
CC(=O)c1ccc(C(=O)N2CCCC(CO)(Cc3ccccc3C)C2)s1 (stereo not given)	.	.	.[15.4 µM]	.	.	.
COc1ccc(N(C)S(=O)(=O)c2cccc(C(=O)Nc3ccc(OC)nc3)c2)cc1	/	/	/	.	?	.
COc1cccc(C=NNc2nc3ccccc3s2)c1OC	.	.	.	/	/	/
COC(=O)c1c(NC(NC(=O)C(C)C)C(Cl)(Cl)Cl)sc2c1CCC2 (stereo not given)	.	-60	.	.	.	.
CCOC(=O)C1CCCN(C(=O)c2ccc3c(c2)N(Cc2ccccc2)C(=O)c2ccccc2S3=O)C1 (stereo not given)	8.9µM	.	.[15.4 µM]	.	.	.
Cc1csc(C(C#N)C(=O)c2cc3ccccc3o2)n1 (stereo not given)	25µM	.	.	.	.	.
O=C(CCc1ccccc1Cl)N1CCN(S(=O)(=O)c2ccccc2)CC1	10µM	.	.	.	?	.
CCCCOc1ccc(C(=O)Nc2cccc(-n3cnnn3)c2)cc1OC	.	.	.	.	89	.
O=C1CC(NCc2ccc3c(c2)OCO3)C(=O)N1Cc1ccc2c(c1)OCO2 (stereo not given)	28µM	.	.	.	.	.
CC1=C(C)/C(=N\OS(=O)(=O)c2ccccc2)C=CC1=O	?	-114	.	.	?	.
CCOc1cc(CNCc2ccccc2)ccc1OCc1ccc(Cl)cc1	.	-96	.	.	.	.
CN(C)S(=O)(=O)c1ccc2c(c1)C(=O)c1cc(S(=O)(=O)N(C)C)ccc1CC2	/	/	/	.	.	.
COC(=O)c1cc(Cl)ccc1OC	/	.	/	/	/	/
C=CCn1c(SCC(=O)NC2CCS(=O)(=O)C2)nnc1-c1ccc(Cl)cc1 (stereo not given)	.	.	.[15.4 µM]	.	.	.
CN(Cc1ccccc1F)c1nc(-c2cccs2)nc2ccccc12	11.2µM	.	.[15.4 µM]	.	.	.
CCCCCN(C(=O)CCC(=O)OCc1cccc(C(F)(F)F)c1)c1c(N)n(CCCC)c(=O)[nH]c1=O	.	.	.[15.4 µM]	.	.	.
CC(=O)c1ccc(NC(=O)N2CCN(c3ccc(C)cc3)C(C)C2)cc1 (stereo not given)	.	.	.	.	84	.
COc1ccc2c(c1)C(=O)Cc1ccccc1O2	.	.	.	/	/	/
CC(=O)N1CCC(=NNC(=O)c2cc3ccccc3cc2O)CC1	?	-93	.	.	.	.
CCOc1cc(/C=N\NC(=O)OC(C)(C)C)ccc1OC(=O)c1ccco1	.	.	.[15.4 µM]	.	.	.
CCn1c2ccccc2c2nnc(SCC(=O)NCCOC)nc21	.	.	10µM	.	.	.
c1ccc(-c2csc(-c3ccncc3)n2)cc1	.	.	.[15.4 µM]	.	.	.
O=C(CCSCc1ccc(Cl)cc1)NCCc1ccccc1	.	.	.	.	?	.
Cc1nn(Cc2ccccc2)c(C)c1NC(=O)CCCn1nc(C)c([N+](=O)[O-])c1C	.	/	.	.	.	.
COc1ccc(-n2c(=S)[nH]c3cc(C(=O)NCc4ccccc4OC)ccc3c2=O)c(OC)c1	.	.	.[15.4 µM]	.	.	.
SMILES	gsp antagonist	RXFP1 antag	gsp ag	RXFP1 agonist	TRPV1 agonist	TRPV1 potentiator
COc1ccc(N2CCN(CCCNC(=O)c3nnc(Cc4ccc(F)cc4)o3)CC2)cc1	/	.	/	.	/	/
COc1cc(C(=O)NC(=S)Nc2ccc(Cc3ccncc3)cc2)cc(OC)c1OC	32µM	.	.	.	.	.
COc1cc(/C=N/Nc2nc(-c3ccc(S(=O)(=O)N(C)C)cc3)cs2)ccc1O	32µM	.	.	.	.	.
CCc1ccc(NC(=O)C(C)Sc2nc(-c3ccco3)c(C#N)c(=O)[nH]2)cc1 (stereo not given)	.	.	?	.	.	.
C=CC(C)(C)O[C@@H]1O[C@H](CO)[C@@H](O)[C@H](O)[C@H]1O	.	/	.	.	.	.
CC(C)CN1C(=O)c2ccc(C(=O)Nc3ccncc3)cc2C1=O	28.2µM	.	.	.	?	.
O=C(CCn1c(=O)c2cccn2c2ccc(F)cc21)NCCc1ccc(Cl)cc1	/	.	/	.	/	/
CCOC(=O)CNC(=O)CSc1nc(-c2ccc(C)cc2)ns1	11µM	.	.[15.4 µM]	.	.	.
COc1ccc(COc2ccccc2C(=O)NCc2ccccc2)cc1F	28µM	.	.	.	?	.
CCOc1cccc(/C=N/NC(=O)c2cc(-c3cccn3C)n[nH]2)c1O	?	-77	.[15.4 µM]	.	.	.
COC(=O)c1ccc(-n2c(CCC(=O)O)ccc2-c2ccc(C)cc2)cc1	32µM	.	.	.	.	.
COc1ccc(NS(=O)(=O)c2cc(NC(=O)c3cnc(C)cn3)ccc2N2CCCCC2)cc1	.	.	.	.	90	.
CCOC(=O)C1=C(CC)Nc2ccccc2N=C1NC(=O)Nc1ccc(Cl)c(Cl)c1	31.6µM	.	.	.	.	.
CCN(CC(=O)NC1CCS(=O)(=O)C1)S(=O)(=O)c1c(C)c(C)cc(C)c1C (stereo not given)	.	.	.	.	.	.
O=C(COc1ccccc1[N+](=O)[O-])N1CCN(S(=O)(=O)c2ccccc2)CC1	.	.	.[15.4 µM]	.	.	.
O=C(Nc1ccc(Cc2ccncc2)cc1)c1ccc(S(=O)(=O)N2CCCC2)cc1	50µM	-61	.	.	?	.
COc1cc(/C=C2\CC/C(=C\c3cc(OC)c(OC)c(OC)c3)C2=O)cc(OC)c1OC	.	.	.[15.4 µM]	.	.	.
Cc1ccc(C(=O)NCCNc2nc3cc(C)c(C)cc3cc2C)cc1	.	.	22µM	.	.	.
CCOc1cc(/C=N\NC(=O)OC)ccc1OC(=O)c1ccco1	.	-64.3	.	.	.	.
CC(C)CCN1C(=O)c2cccc3c(N)ccc(c23)C1=O	.	.	.[15.4 µM]	/	/	/
O=C1CC(c2ccccc2)CC(O)=C1C=NCCc1ccccc1 (stereo not given)	.	.	.[15.4 µM]	.	.	84
CC(C)(C)c1ccc(C(=O)Nc2cccc(-n3cnnn3)c2)cc1	.	.	.	.	80	.
COc1ccc(-c2cn3c(n2)sc2cc(C(=O)NCC(C)c4ccccc4)ccc23)cc1 (stereo not given)	/	.	/	.	/	/
COC(=O)C1CCN(C(=O)c2cc(-c3ccco3)nc3ccccc23)CC1	.	.	.	/	/	/
Cc1nc2ccc(NC(=O)c3cccc(S(=O)(=O)N(C)c4ccccc4)c3)cc2s1	35µM	/	.	.	.	.
COc1ccc(-n2c(-c3ccc(C)cc3)cc3c2CC(C)(C)CC3=O)c(OC)c1	/	-62	/	.	/	/
COc1ccc(NC(=O)C2CCCN2c2nn3c(=O)cc(C)nc3s2)cc1 (stereo not given)	.	.	22µM	?	.	.
CCOC(=O)CN1C(c2ccccc2O)Nc2ccc(Br)cc2C1c1ccccc1 (stereo not given)	.	-73	.[15.4 µM]	.	?	.
